Experimental findings from PubChem BioAssay (NCI) are described below.

Compounds without any hit were thinned out: in the full panel of roughly 83,000, 20% have a hit.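 Single-concentration screen, 48 h exposure, 96-well plates. Endpoint: percent growth. Below 10 = active.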 Values without a mark were called inactive. The source made the active and inactive calls.

The assay deals with SK-MEL-28 melanoma. As to the kind of experiment: NCI-60 one-dose screen, 48 h (100 = growth as untreated, 0 = no growth, -100 = all killed). The conditions noted are these: 10 µM unless noted.
For `Cn1ccc2c(c1=O)C(=O)c1nccc3c1c-2nc1ccccc13`, the growth is 106%.
For `COC1=CC(=O)C[C@@H](C)[C@]12Oc1c(Cl)c(OC)cc(OC)c1C2=O`, the growth was 85.7%.
For `O=C1CCc2c(sc3[nH]c(=S)n(-c4ccc(OC(F)(F)F)cc4)c(=O)c23)C1`, the growth is 43.2%.
As to `COc1cc(C(=O)/C=C/c2c(-c3ccc(F)cc3)nc3sc(C)cn23)cc(OC)c1OC`, the growth was 12.4%.
Consider `Cc1nn(-c2ccccc2)c(Oc2ccc(Cl)cc2)c1/C=N\N=c1/sc2ccccc2n1C`, for which the growth is 110%.
For the compound `COC(=O)c1ccc(C2Nc3ccc(S(=O)(=O)Nc4ccc(C)c(C)c4)cc3C3OCCC23)cc1` (stereo unspecified), the growth is 99.5%.
For `CCCCCCCCn1ccc2cc(NC(=O)Cn3cc(CN4CCCC4)nn3)ccc21`, the growth was -70.9% (active).
For `O=S(=O)(Nc1cccc(Cl)c1)c1ccc(-c2cnc(C3CC3)o2)cc1`, the growth is 68.4%.
For `COc1ccc(-c2nc(SC(C)C)nc(NNC(N)=S)c2C#N)cc1`, the growth was 58.7%.
`Cc1cc(NCc2cc(Nc3ccnc4cc(Cl)ccc34)ccc2F)nc(N2CCN(C)CC2)n1`: the growth is -70% (active).
Take `Cc1ccc2nc(C)c(-c3nnc(SCc4ccc(C#N)cc4)o3)n2c1`: the growth was 100%.
As for `CCN1C(=O)N(CC)C2Nn3c(s/c(=C\c4ccc(Cl)cc4Cl)c3=O)=NC21` (stereo unspecified), the growth was 45.2%.
Next, `C[n+]1cc2cc(C(N)=O)[nH]c3c(=N)c(Cl)c(N)c1c23`: 109%; `CCc1ccccc1-n1c(-c2ccc(Cl)cc2)cc(-c2ccc(Cl)cc2)c(C#N)c1=O`: 99.4%.
In the case of `Cc1ccc2nc(NC(=O)CSc3nc(-c4ccccc4)c(C#N)c(=O)n3Cc3ccccc3)sc2c1`, the growth is 79.1%.
As for `COc1ccc(C2=Nc3c(N)ncnc3NC(c3ccc4c(c3)OCO4)C2)cc1` (stereo unspecified), the growth was 101%.
In the case of `Clc1ccc(-c2c3ccc(=[N+]4CCCCC4)cc-3oc3cc(N4CCCCC4)ccc23)cc1` it was -91.4% (active).
As to `CCCCN(CCCC)CC(C)(C)C(O)c1ccc(OC)c2ccccc12` (stereo unspecified), the growth was 85%.
Consider `C(=N\Nc1ncc(-c2cc3cc4c(cc3o2)OCO4)s1)/c1ccco1`, for which the growth is 81%.
Next, `O=C(c1ccccc1)c1c(/C=C/c2ccccc2)nc2ccccc2c1/C=C/c1ccc(Br)cc1`: 108%; `Cc1cc(NCc2cc(Nc3ccnc4cc(Cl)ccc34)ccc2F)nc(N2CCN(c3ccccc3)CC2)n1`: 69.7%.
Turning to `O=[N+]([O-])c1ccc(N2c3ccncc3Sc3ccncc32)cc1`, the growth was 115%.
Turning to `COc1cc(C2CC(=O)Nc3c2c(C)nn3-c2nc3ccccc3[nH]2)c(OC)c(OC)c1OC` (stereo unspecified), the growth was 72.3%.
In the case of `Cc1c2c(c(C)c3c1oc1cc(O)ccc13)C(=O)N(CCN1CCCCC1)C2=O`, the growth is 106%.
Consider `COCN1CCC2N(COC)CCC3N(COC)CCC1N23` (stereo unspecified), for which the growth is 106%.
Regarding `Cc1cc(C)c(-c2c(C)cc(C)cc2CBr)c(CBr)c1`, the growth is 86.9%.
